From PubChem BioAssay (Tox21)
Several values for one entry are separate records, joined by “and”; a condition that tells them apart may be missing. Identical values can stand only once. Records with an inconclusive call do not appear. Activity calls are given as the source filed them. Unless noted, calls follow the shape of the dose curve; as a rule, active = well fitted curve in the direction sought with a large enough effect in the repeat runs; inconclusive = weak or mixed curves; inactive = no such curve, though single readings can be large; an effect the other way counts as inactive or inconclusive.

Experiments:
[1] = Caspase-3/7 induction in CHO-K1 cells by small molecules, qHTS cell viability counter screen (AID 1346979); also: nearly all actives have a fitted effect of over 35% in size; also: potency is read from the fitted curve at half-maximal effect
Procedure, shortened: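 CHO-K1 wt, 1,500 cells/well; 5hr pre-incubation 37C/5% CO2; compound pin transfer (DMSO); 16hr exposure; CellTiter-Fluor added, 1hr, fluorescence read.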

[2] = Caspase-3/7 induction in CHO-K1 cells by small molecules, qHTS assay (AID 1346980); also: nearly all actives have a fitted effect of over 15% in size
Procedure, shortened: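 Wild-type cells were seeded at 1,500 per well and settled 5 hr at 37 C, 5% CO2, then exposed to DMSO-dissolved compounds for 17 hr. Caspase-Glo 3/7 reagent was added, and luminescence was read after 30min at room temperature.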

[3] = Caspase-3/7 induction in HepG2 cells by small molecules, qHTS cell viability counter screen (AID 1346981); also: nearly all actives have a fitted effect of over 30% in size; also: potency is read from the fitted curve at half-maximal effect
Procedure, shortened: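 Multiplexed with the caspase-3/7 assay: HepG2 cells, 16 hr compound treatment, CellTiter-Fluor viability detection by fluorescence.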

[4] = target: Nuclear receptor subfamily 1 group I member 2 (Homo sapiens) (UniProt O75469); test: Human pregnane X receptor (PXR) small molecule agonists, qHTS assay (AID 1346982); also: nearly all actives have a fitted effect of over 35% in size; also: potency is read from the fitted curve at half-maximal effect
Procedure, shortened: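 We seeded PXR-Luc HepG2 cells in assay medium containing 5% charcoal-stripped FBS, added compounds 5 hr later, incubated 24 hr, and read luminescence with ONE-Glo reagent.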

[5] = target: Acetylcholinesterase (Homo sapiens) (UniProt P22303); test: Acetylcholinesterase (AChE) small molecule antagonists: colormetric cell-based qHTS assay (AID 1347395; calls by dose curve; also: nearly all actives have a fitted effect of over 30% in size)
Procedure, shortened: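 SH-SY5Y cells; cpd 30 min 37 C; + DTNB/acetylthiocholine, 90 min 37 C; colorimetric thiocholine read; qHTS.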

[6] = target: Acetylcholinesterase (Homo sapiens) (UniProt P22303); test: Acetylcholinesterase (AChE) small molecule antagonists: enzyme-based qHTS assay (AID 1347397; calls by dose curve; also: nearly all actives have a fitted effect of over 55% in size); details: Potency: AChE enzyme activity inhibition
Procedure, shortened: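 Human recombinant acetylcholinesterase; substrate acetylthiocholine; thiocholine quantified with DTNB (colorimetric). Compound preincubation 30 min RT; reaction 10 min RT.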

[7] = target: Acetylcholinesterase (Homo sapiens) (UniProt P22303); test: Acetylcholinesterase (AChE) small molecule antagonists: fluorescence cell-based qHTS assay (AID 1347398; calls by dose curve; also: nearly all actives have a fitted effect of over 50% in size); details: Potency: AChE activity
Procedure, shortened: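 Thiocholine generated from acetylthiocholine by SH-SY5Y cell AChE is detected with Thiolite Green (Ex/Em 490/520 nm) after 40 min at room temperature, following 30 min compound pretreatment at 37 C.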

Measured: Potency

Nuclear receptor subfamily 1 group I member 2 (Homo sapiens), sequence (O75469 whole entry, looked up): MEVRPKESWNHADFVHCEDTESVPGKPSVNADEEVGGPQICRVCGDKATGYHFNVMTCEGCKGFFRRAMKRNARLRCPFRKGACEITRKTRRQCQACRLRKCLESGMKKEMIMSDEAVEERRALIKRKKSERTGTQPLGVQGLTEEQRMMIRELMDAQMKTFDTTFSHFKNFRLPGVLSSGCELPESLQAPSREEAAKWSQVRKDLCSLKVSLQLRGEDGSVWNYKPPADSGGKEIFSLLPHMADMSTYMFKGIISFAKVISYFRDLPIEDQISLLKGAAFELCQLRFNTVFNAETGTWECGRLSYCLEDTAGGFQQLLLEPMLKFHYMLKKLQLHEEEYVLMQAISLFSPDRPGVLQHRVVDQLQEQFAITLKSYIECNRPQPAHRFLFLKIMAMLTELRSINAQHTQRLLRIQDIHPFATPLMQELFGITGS
Acetylcholinesterase (Homo sapiens), sequence (P22303 whole entry, looked up): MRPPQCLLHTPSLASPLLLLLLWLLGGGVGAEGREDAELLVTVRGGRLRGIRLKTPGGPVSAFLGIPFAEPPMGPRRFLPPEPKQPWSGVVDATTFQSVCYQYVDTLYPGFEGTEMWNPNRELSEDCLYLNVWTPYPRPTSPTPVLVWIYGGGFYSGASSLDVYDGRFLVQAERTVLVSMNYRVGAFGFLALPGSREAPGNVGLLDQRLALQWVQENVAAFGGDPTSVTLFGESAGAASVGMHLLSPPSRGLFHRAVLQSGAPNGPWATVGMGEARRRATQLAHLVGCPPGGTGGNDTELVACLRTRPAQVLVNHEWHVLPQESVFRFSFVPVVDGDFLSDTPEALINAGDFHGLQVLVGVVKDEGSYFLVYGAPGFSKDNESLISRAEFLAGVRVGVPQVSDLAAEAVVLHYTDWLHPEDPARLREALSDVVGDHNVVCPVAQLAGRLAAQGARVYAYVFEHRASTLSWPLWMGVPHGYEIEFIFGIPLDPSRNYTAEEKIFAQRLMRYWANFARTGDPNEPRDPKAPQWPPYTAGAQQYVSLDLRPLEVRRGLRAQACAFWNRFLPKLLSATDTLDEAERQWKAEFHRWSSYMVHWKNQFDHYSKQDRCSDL

Cc1cccc(OP(=O)(Oc2cccc(C)c2)Oc2cccc(C)c2)c1
active: [4] 30.6 µM
inactive: all other assays above

N#Cc1c(-c2ccc(Cl)cc2)[nH]c(C(F)(F)F)c1Br
active: [1] 1.54 µM | [3] 27.3 µM | [4] 2.17 µM
inactive: all other assays above

C[C@@H]1CC[C@@]2(OC1)O[C@H]1[C@@H](O)[C@H]3[C@@H]4CC[C@H]5C[C@@H](O[C@@H]6O[C@H](CO)[C@H](O[C@@H]7O[C@H](CO)[C@@H](O)[C@H](O[C@@H]8OC[C@@H](O)[C@H](O)[C@H]8O)[C@H]7O[C@@H]7O[C@H](CO)[C@@H](O)[C@H](O[C@@H]8O[C@H](CO)[C@@H](O)[C@H](O)[C@H]8O)[C@H]7O)[C@H](O)[C@H]6O)[C@H](O)C[C@]5(C)[C@H]4CC[C@]3(C)[C@H]1[C@@H]2C
active: [1] 4.59 µM | [3] 36.5 µM
not listed: [7]
inactive: all other assays above

CC(Cl)CN(C)C (stereo unspecified)
inactive: all assays above

FC(Cl)(Cl)Cl
inactive: all assays above

Oc1ccc2ccc3cccc4ccc1c2c34
active: [4] 27.3 µM
inactive: all other assays above

CC(=O)c1ccc(-c2ccccc2)cc1
active: [4] 48.6 µM
inactive: all other assays above

CC(=O)[O-].CC(=O)[O-].[Hg+2]
inactive: [2]
active: [1] 2.43 µM | [3] 19.3 µM

CC(C)CBr
not listed: [7]
inactive: all other assays above

CN(C)c1ccc(N=Nc2ccccc2)cc1
active: [1] 30.7 µM | [3] 48.6 µM | [4] 7.7 µM
inactive: all other assays above

Oc1ccc(I)cc1
inactive: all assays above

CN(CCCC(=O)c1cccnc1)N=O
inactive: all assays above

Clc1ccc(Oc2ccccc2)cc1
inactive: all assays above

C[C@]12CC[C@H]3[C@@H](CCC4=CC(=O)CC[C@@]43C)[C@@H]1CC[C@@H]2O
active: [4] 27.1 µM
inactive: all other assays above

COc1ccc(OC)c(C=O)c1
inactive: all assays above

COC[C@H](C)N(C(=O)CCl)c1c(C)csc1C
inactive: all assays above

CC(=[OH+])/C=C(/C)[O-].CC(=[OH+])/C=C(\C)[O-].CC(=[OH+])/C=C(\C)[O-].[Al]
inactive: all assays above

O=[N+]([O-])c1ccc2ccc3cccc4ccc1c2c34
active: [1] 43.2 µM | [3] 27.3 µM | [4] 21.7 µM
inactive: all other assays above

CC(O)C#N (stereo unspecified)
inactive: all assays above

CSCCCN=C=S
inactive: all assays above

O=C(NC(=O)c1c(F)cccc1F)Nc1cc(Cl)c(OC(F)(F)C(F)F)c(Cl)c1
inactive: all assays above

N#CCCSCCC#N
inactive: all assays above

Cc1cc(C)c(C2=C(OC(=O)CC(C)(C)C)C3(CCCC3)OC2=O)c(C)c1
inactive: all assays above

CC1(C)[C@H](C(=O)O[C@H](C#N)c2cccc(Oc3ccccc3)c2)[C@@H]1/C=C(\Cl)C(F)(F)F
active: [4] 3.57 µM and 2.43 µM
inactive: all other assays above

N#C/C=C/c1ccccc1
inactive: all assays above

C[As+](C)(C)CC(=O)[O-]
inactive: all assays above
